Results taken from the supplement of paper PMC12067093, “Discovery and optimisation of a covalent ligand for TRIM25 and its application to targeted protein ubiquitination” (Chemical Science, 2025).
The full data set covers some 21,000 targets. This sample favours those with the largest changes.

Compound: Cc1cc(ccc1-c1ccccc1)C(=O)N1CCCN(CC1)C(=O)CCl [compound 10]
Assay: probe-labelled cysteine peptide fold change vs DMSO (competition) (log2 fold change); higher = less target engagement (more negative = stronger competition)
Details: THP-1, incubation time: 4 h
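Note: competitive profiling in live THP-1 cells: cysteine peptides tagged with an iodoacetamide desthiobiotin (IA-DTB) probe, intensity after compound treatment relative to DMSO-treated cells.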

UniProt O95696, sequence (O95696 whole entry, looked up): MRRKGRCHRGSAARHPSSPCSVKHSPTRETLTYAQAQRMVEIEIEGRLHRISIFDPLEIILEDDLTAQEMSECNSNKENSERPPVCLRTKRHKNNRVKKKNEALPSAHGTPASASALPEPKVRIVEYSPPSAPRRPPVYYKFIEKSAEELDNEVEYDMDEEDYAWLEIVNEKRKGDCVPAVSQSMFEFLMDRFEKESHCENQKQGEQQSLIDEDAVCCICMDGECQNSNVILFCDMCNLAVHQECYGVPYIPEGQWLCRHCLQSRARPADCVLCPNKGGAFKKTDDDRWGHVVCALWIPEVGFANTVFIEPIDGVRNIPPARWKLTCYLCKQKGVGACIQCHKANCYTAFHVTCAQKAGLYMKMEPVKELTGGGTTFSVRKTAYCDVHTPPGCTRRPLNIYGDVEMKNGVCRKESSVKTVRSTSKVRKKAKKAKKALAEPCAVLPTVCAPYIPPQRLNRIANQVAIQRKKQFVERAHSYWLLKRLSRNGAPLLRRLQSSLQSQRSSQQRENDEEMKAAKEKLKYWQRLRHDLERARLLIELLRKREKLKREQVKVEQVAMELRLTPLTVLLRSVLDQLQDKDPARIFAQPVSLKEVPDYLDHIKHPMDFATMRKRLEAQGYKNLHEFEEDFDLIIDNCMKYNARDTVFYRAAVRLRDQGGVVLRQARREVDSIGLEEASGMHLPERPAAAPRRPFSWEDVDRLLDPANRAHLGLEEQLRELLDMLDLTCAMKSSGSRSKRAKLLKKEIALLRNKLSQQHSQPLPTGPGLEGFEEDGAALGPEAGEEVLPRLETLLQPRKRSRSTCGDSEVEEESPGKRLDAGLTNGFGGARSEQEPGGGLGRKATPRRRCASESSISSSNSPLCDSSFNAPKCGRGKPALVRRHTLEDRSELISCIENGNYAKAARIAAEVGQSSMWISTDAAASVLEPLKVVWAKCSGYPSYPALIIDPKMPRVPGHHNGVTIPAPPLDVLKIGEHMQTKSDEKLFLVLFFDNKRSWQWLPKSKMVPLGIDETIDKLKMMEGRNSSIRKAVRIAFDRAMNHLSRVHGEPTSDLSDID
UniProt Q86VP6, sequence (Q86VP6 whole entry, looked up): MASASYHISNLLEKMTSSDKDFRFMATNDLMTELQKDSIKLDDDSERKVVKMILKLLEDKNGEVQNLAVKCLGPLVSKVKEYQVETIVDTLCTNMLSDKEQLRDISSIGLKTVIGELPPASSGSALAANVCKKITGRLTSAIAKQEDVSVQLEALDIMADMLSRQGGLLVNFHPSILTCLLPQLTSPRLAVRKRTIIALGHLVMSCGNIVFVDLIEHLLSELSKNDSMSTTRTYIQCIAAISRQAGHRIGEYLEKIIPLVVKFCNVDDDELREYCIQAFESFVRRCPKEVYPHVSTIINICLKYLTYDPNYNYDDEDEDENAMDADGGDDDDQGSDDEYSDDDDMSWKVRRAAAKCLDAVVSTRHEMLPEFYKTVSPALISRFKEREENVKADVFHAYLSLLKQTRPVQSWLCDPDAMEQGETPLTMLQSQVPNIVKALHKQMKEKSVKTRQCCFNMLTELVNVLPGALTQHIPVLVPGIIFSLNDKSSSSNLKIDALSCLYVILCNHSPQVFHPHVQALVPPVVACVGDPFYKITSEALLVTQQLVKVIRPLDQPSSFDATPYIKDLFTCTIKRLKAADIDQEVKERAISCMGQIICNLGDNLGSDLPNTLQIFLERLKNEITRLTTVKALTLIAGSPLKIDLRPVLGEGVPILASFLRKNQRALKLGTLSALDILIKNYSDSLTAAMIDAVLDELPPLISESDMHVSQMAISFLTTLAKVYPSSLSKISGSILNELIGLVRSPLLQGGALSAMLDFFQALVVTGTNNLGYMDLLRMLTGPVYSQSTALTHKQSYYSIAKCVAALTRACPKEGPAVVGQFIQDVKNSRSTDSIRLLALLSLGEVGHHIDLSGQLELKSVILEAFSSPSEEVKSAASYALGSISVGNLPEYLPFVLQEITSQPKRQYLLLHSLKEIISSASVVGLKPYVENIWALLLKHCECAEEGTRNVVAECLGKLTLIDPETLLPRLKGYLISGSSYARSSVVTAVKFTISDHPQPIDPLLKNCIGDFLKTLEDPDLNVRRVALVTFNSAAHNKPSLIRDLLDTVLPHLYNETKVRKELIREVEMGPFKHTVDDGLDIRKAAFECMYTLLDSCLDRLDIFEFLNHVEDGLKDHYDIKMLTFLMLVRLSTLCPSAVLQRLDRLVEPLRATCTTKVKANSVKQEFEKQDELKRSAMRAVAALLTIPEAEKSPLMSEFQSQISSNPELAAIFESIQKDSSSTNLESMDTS
UniProt Q92851, sequence (Q92851 whole entry, looked up): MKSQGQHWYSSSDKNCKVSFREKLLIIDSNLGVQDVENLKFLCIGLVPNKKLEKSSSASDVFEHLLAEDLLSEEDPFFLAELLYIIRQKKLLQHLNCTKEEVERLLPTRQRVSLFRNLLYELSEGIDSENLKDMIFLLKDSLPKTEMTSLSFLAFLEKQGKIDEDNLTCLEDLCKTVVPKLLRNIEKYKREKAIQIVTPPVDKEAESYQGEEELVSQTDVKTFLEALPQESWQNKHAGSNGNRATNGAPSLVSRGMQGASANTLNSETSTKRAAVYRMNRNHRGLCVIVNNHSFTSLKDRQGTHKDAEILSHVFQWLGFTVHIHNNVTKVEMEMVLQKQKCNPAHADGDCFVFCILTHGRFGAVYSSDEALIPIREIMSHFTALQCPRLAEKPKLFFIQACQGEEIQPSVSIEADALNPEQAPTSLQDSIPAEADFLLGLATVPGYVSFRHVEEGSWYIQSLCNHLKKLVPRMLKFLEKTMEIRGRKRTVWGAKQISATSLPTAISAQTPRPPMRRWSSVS
UniProt Q9BSF8, sequence (Q9BSF8 whole entry, looked up): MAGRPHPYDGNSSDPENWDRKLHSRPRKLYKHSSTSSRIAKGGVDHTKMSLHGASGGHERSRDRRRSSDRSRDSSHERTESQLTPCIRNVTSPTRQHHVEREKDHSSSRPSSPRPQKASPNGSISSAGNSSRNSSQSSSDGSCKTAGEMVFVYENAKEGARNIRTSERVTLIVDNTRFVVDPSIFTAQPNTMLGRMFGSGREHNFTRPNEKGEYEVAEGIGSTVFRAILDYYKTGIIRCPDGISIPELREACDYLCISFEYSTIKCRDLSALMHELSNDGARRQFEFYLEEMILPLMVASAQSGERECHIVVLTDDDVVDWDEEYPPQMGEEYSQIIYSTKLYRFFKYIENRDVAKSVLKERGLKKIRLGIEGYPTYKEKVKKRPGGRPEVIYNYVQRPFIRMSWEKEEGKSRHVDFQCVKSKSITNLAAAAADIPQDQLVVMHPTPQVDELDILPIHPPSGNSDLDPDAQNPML
UniProt P60953, sequence (P60953 whole entry, looked up): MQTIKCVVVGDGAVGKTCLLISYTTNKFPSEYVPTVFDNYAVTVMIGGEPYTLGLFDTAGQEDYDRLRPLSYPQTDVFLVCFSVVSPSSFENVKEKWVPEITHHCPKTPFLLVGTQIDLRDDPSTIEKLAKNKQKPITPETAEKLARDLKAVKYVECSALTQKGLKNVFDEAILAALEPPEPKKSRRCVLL
UniProt Q14137, sequence (Q14137 whole entry, looked up): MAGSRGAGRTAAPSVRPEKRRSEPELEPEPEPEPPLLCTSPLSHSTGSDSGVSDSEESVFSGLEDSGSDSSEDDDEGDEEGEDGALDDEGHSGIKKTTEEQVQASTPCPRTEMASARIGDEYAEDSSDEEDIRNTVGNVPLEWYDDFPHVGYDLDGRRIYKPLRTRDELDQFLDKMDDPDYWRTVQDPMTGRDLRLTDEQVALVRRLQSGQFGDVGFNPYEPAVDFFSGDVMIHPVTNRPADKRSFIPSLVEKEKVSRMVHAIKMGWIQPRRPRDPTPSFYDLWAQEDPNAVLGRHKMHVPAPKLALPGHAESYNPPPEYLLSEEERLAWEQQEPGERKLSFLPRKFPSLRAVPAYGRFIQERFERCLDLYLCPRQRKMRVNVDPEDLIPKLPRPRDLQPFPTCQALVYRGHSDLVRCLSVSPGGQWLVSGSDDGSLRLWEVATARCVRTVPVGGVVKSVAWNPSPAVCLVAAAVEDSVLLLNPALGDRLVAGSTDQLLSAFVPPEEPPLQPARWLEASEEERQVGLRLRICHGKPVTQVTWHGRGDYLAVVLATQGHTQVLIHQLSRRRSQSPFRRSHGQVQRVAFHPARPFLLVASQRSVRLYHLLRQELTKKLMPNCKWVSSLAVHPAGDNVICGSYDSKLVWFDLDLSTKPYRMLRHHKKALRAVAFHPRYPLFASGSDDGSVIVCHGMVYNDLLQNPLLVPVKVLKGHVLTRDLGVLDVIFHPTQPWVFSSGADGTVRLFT
UniProt P42575, sequence (P42575 whole entry, looked up): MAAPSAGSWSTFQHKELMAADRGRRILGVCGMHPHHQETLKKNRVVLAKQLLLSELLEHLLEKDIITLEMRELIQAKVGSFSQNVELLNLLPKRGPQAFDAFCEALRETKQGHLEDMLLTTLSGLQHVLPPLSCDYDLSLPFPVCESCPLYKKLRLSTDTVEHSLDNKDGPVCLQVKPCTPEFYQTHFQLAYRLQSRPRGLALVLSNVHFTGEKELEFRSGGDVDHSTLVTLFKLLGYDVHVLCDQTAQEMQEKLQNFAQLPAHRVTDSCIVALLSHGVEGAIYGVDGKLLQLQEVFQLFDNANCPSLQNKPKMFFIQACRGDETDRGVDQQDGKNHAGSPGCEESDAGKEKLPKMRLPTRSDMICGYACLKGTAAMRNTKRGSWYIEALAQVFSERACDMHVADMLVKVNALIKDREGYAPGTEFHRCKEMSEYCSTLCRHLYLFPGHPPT
UniProt P23528, sequence (P23528 whole entry, looked up): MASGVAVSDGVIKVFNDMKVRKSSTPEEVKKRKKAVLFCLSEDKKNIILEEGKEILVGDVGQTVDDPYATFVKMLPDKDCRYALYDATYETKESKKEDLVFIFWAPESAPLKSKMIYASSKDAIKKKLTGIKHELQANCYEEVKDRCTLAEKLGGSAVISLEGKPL
UniProt P83916, sequence (P83916 whole entry, looked up): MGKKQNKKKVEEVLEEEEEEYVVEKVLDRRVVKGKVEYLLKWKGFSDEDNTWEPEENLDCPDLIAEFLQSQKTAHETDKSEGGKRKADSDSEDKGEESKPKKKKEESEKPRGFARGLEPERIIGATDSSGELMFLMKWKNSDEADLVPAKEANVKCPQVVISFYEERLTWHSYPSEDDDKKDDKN

| Target | probe-labelled cysteine peptide fold change (10 µM) | probe-labelled cysteine peptide fold change (50 µM) |
| --- | --- | --- |
| CELF2_O95319_174_GCAFVTFSTR (UniProt O95319) | 0.0275 | 0.0429 |
| AVEN_Q9NQS1_169_EWDSEASCPK (UniProt Q9NQS1) | -0.857 | -2.39 |
| CARM1_Q86X55_438_AGDTLSGTCLLIANK (UniProt Q86X55) | 0.0534 | 0.146 |
| CEP170_Q5SW79_30_EMIFVGRDDCELMLQSR (UniProt Q5SW79) | -0.075 | 0.0343 |
| CAMK2B_Q13554_116_EYYSEADASHCIQQILEAVLHCHQMGVVHR (UniProt Q13554) | -0.0191 | 0.141 |
| CBR1_P16152_122_DVCTELLPLIK (UniProt P16152) | 0.109 | 0.509 |
| CAD_P27708_2161_FGSTQEYEACFGQFILTPHIMTR (UniProt P27708) | 0.0378 | 0.111 |
| CASP2_P42575_30_ILGVCGMHPHHQETLKK (UniProt P42575) | -0.432 | -1.14 |
| CEP192_Q8TEP8_1562_APVEVAPCADVVTR (UniProt Q8TEP8) | -0.611 | -0.285 |
| BIRC6_Q9NR09_3773_TAIENATVAFFLQCISCHPNNQK (UniProt Q9NR09) | 0.213 | 0.136 |
| CDC45_O75419_267_HNHRNEDEENTLSVDCTR (UniProt O75419) | 0.0632 | -0.279 |
| CBX1_P83916_156_CPQVVISFYEER (UniProt P83916) | 0.121 | -0.00934 |
| BRAP_Q7Z569_47_TTLASAVACLEGK (UniProt Q7Z569) | -0.252 | -0.245 |
| CDC42_P60953_105_EKWVPEITHHCPK (UniProt P60953) | -0.508 | -0.929 |
| CHPF_Q8IZ52_243_YCHGGFGVLLSR (UniProt Q8IZ52) | -0.176 | 0.255 |
| CBX8_Q9HC52_142_NMGLSPPASSTSTSSTCR (UniProt Q9HC52) | -0.187 | -0.373 |
| CAND1_Q86VP6_802_CVAALTR (UniProt Q86VP6) | 0.211 | -0.156 |
| BRD1_O95696_294_TDDDRWGHVVCALWIPEVGFANTVFIEPIDGVR (UniProt O95696) | -0.0156 | 0.0676 |
| C17orf75_Q9HAS0_265_FLSVASLQGLIHEGTMTSLCMAMTEEQHK (UniProt Q9HAS0) | 0.0249 | -0.756 |

| Target | probe-labelled cysteine peptide fold change (10 µM) | probe-labelled cysteine peptide fold change (50 µM) |
| --- | --- | --- |
| BRIX1_Q8TDN6_52_RHATAEEVEEEERDRIPGPVCK (UniProt Q8TDN6) | -0.278 | -0.296 |
| CCAR2_Q8N163_515_RNAETPEATTQQETDTDLPEAPPPPLEPAVIARPGCVNLSLHGIVEDR (UniProt Q8N163) | 0.107 | -0.245 |
| CASP10_Q92851_169_IDEDNLTCLEDLCK (UniProt Q92851) | -0.0609 | 0.0728 |
| CARD9_Q9H257_402_ADELQLQVFQCEAQLLAVEGR (UniProt Q9H257) | 0.18 | 0.639 |
| CELF1_Q92879_119_CTENDIR (UniProt Q92879) | 0.0497 | 0.276 |
| CEPT1_Q9Y6K0_11+30_CGDSHPESPVGFGHMSTTGCVLNK (UniProt Q9Y6K0) | -1.98 | -2.17 |
| BCKDHB_P21953_361_VCGYDTPFPHIFEPFYIPDK (UniProt P21953) | -0.0395 | 0.155 |
| CENPF_P49454_339_CRDELVR (UniProt P49454) | 0.481 | 0.506 |
| CHORDC1_Q9UHD1_59_RTTDFSDFLSIVGCTK (UniProt Q9UHD1) | -0.167 | -0.292 |
| CFL1_P23528_39_AVLFCLSEDK (UniProt P23528) | 0.0825 | 0.0485 |
| CHORDC1_Q9UHD1_86_ELCELK (UniProt Q9UHD1) | -0.0657 | 0.205 |
| BHLHE22_Q8NFJ8_156_GSVAESSGGEQSPDDDSDGRCELVLR (UniProt Q8NFJ8) | -0.393 | -0.217 |
| CDK5_Q00535_117_GLGFCHSR (UniProt Q00535) | 0.00449 | 0.158 |
| CEPT1_Q9Y6K0_30_CGDSHPESPVGFGHMSTTGCVLNK (UniProt Q9Y6K0) | -2.38 | -2.51 |
| CBX4_O00257_185_EAPSPTCPDLGAK (UniProt O00257) | -0.129 | -0.0437 |
| BOP1_Q14137_108_TTEEQVQASTPCPR (UniProt Q14137) | -0.185 | -0.638 |
| BTBD10_Q9BSF8_86_TESQLTPCIR (UniProt Q9BSF8) | -0.608 | -1.07 |
| CBR1_P16152_226_ILLNACCPGWVR (UniProt P16152) | -0.103 | -0.297 |
